Measured values taken from PubChem BioAssay AID504753 (Sanford-Burnham Center for Chemical Genomics, 2011).
Out of some 2,400 compounds screened, about 820 (34%) were called active.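 The calls were made as follows: active = inhibition of at least 50% at 20 µM in any single replicate; inactive = the rest.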 These entries were drawn from the full list.

Test system: glucose-6-phosphate dehydrogenase-6-phosphogluconolactonase (PfGluPho), Plasmodium falciparum 3D7
Assay: PfG6PD inhibitors, hit retest, confirmation, biochemical, fluorescence intensity, single concentration (AID 504753);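 also: 0% = DMSO with substrate and 100% = DMSO lacking glucose-6-phosphate substrate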
Conditions: recombinant PfGluPho, NADPH-diaphorase-resazurin fluorescence; at 20 µM; active compounds read high

inhibition, inactive:
O=C(CN1CCN(c2ccc(O)cc2)CC1)Nc1ccc(-c2ccccc2)cc1 22.2%, COCCN1C=C2C(=O)C(C)(OC(=O)C3CCCC3)C(=O)C=C2C=C1c1ccsc1 (stereo not given) 29.9%, O=C(Nc1ccc(F)cc1)c1cc2c(s1)CCCC2 15.8%, CCC(=C/c1sc2ccc3ccccc3c2[n+]1C)/C=C1\Sc2ccc3ccccc3c2N1C -4.66%, COC(=O)CCCC1=CC2=CC(=O)C(C)(OC(=O)c3cccs3)C(=O)C2=CN1CC(C)C (stereo not given) 2.11%, Oc1ccc(N=Cc2c(O)ccc3ccccc23)cc1 2.98%, C=C1c2cccc(OC)c2O[C@H](C(=O)OCC)[C@@H]1CCCCCC -4.41%, Cc1ccc(OCC(=O)Nc2ccccc2Sc2ccc(Cl)cc2)c([N+](=O)[O-])n1 40.8%, COc1ccc(C(=O)Nc2cc(C)c(NC(=O)c3ccccc3OC)cn2)cc1 15.4%, CSc1n[nH]c(=S)n1N 19.9%, Nc1ccc2[nH]c(=S)sc2c1 35.6%, O=C(Nc1ccc(OC(F)(F)F)cc1)c1ccc2c(c1)no[n+]2[O-] 10.5%, Cc1cc(N)n2nc(-c3ccc(C(C)(C)C)cc3)cc2n1 29.4%, COC(=O)c1sc(=S)n(-c2ccccc2)c1N 17%, NC(=O)c1c(Nc2nc3c(F)cccc3s2)sc2c1CCCC2 2.29%, O=C(N/N=C\c1cccc(Br)c1)c1ccccc1-n1cccc1 32%, Cc1ccc(-c2cn3cc(C)ccc3n2)cc1 40.7%, Cn1c(CCC(=O)OCC(=O)NCc2ccccc2Cl)nc(=O)c2ccccc21 37.4%, COc1ccc(-c2nn(-c3ccccc3)cc2/C=N/Nc2ccccn2)cc1OC 20.9%, Cc1cccc(-n2c(N)c(C(=O)N3CCN(C)CC3)sc2=S)c1 45.5%, Cc1cc(Nc2ccc(Cl)cc2)nc(N2CCOCC2)n1 11.2%, COc1ccc(Nc2cc(Sc3ccc(OC)cc3)ncn2)cc1 26.3%, COc1cccc(NC(=O)NCc2ccc(F)cc2)c1 -14.2%, Cn1sc(=O)c2cc(S(=O)(=O)NC3CC3)ccc21 40%, Cc1nc([N+](=O)[O-])nn1C12CC3CC(CC(Br)(C3)C1)C2 26.5%, COC(=O)CCc1sc(Nc2ccc(Br)cc2)nc1-c1ccc(OC)cc1 -3.8%, CCOc1cccc(/C=N/N2C(=O)CSC2=S)c1O 10.3%, COc1cc(C(=S)NCc2ccccc2)cc(Br)c1O 39.6%, Clc1ccc2c(c1)C1=C(C(c3ccncc3)O2)C(c2ccc(Br)cc2)n2ncnc2N1 (stereo not given) 42.4%, Cc1nc(N2CCOCC2)sc1C(=O)NN 27.4%, CCc1c(C)[nH]c(=S)c(C#N)c1C 46%, COc1cc(OC)c(C(=O)Nc2ccc(N(C)C)cc2)cc1OC 15.6%, Cc1cc(Nc2ccc(Br)cc2)nc2ccccc12 -14%, O=c1oc2ccccc2cc1-c1cn(-c2ccccc2)c(=S)[nH]1 18.8%, CN1c2ccc(C=O)c3c(C=O)ccc(c23)N(C)C1(C)C 20.6%, O=C(COc1ccccc1)Nc1nonc1NC(=O)COc1ccccc1 19.8%, Oc1c(CN2CCOCC2)ccc(CN2CCOCC2)c1O 31.4%, COc1cc(C2CC(=O)N3CN(Cc4ccccc4)CSC3=C2C#N)ccc1OCc1ccccc1 (stereo not given) 15.1%, Cc1ccc2nc(-c3cccc(Br)c3)cc(C(=O)Nn3cnnc3)c2c1 27.5%, Cc1ccc(C(=O)/C=C/c2c(C)nn(-c3ccccc3)c2Cl)cc1 -5.72%, Cc1cccn2c(CN(C)C3CCCc4ccccc43)c(C(=O)N3CCOCC3)nc12 (stereo not given) 34.2%

inhibition, active:
OCCN1CCN(C(=S)c2ccc(-c3ccccc3)cc2)CC1 50.8%, Cc1ccnc(-n2sc3ccccc3c2=O)n1 54.5%, COc1cccc(C(=O)Nc2nnc(S(=O)(=O)N(C)c3ccccc3)s2)c1 73.6%, Cc1cccc(C(=O)Nc2nnc(S(=O)(=O)N3CCCCCC3)s2)c1 52.1%, COc1ccc2c(c1)c(=Cc1ccc(N(C)C)cc1)c1cc(-c3ccccc3)[n+](C)n12 74%, O=C(Nc1nnc(S(=O)(=O)N2CCOCC2)s1)c1cccc(Br)c1 60.9%, O=C(Nc1nnc(S(=O)(=O)N2CCCCCC2)s1)c1cccc(Br)c1 55.3%, O=C1/C(=C\c2ccc([N+](=O)[O-])cc2)CS(=O)(=O)C/C1=C/c1ccc([N+](=O)[O-])cc1 56.5%, COc1ccc(OCc2nnc3n2N=C(c2ccccc2)C(CC(=O)O)S3)cc1 (stereo not given) 66.8%, COc1ccc(CCn2c(NN=C3CCCC3)nc3c2c(=O)[nH]c(=O)n3C)cc1 61.9%, COc1ccc(CC(=O)NCC(=O)N/N=C/c2cc(Br)ccc2OC)cc1 70.9%, CCN(CC)c1ccc2oc(=O)c(C)nc2c1 97.5%, CCN1CCCC1CNC(=O)c1ccc2c(c1)NC(=O)/C(=C\c1ccccc1F)S2 (stereo not given) 110%, Cc1ccc(/C=C/C(=O)Nc2ccc([N+](=O)[O-])c(NC(=O)/C=C/c3ccc(C)o3)c2)o1 65.5%, CCOc1ccccc1/C=N/NC(=O)CNC(=O)COc1ccccc1 104%, CCSc1nnc(NC(=O)c2ccc(C)cc2)s1 75.1%, O=C1C=CC(=O)N1c1ccc(N2CCCCC2)cc1 63.8%, c1ccc(-c2cn3c(n2)CCc2ccc4cccnc4c2-3)cc1 56.4%, COc1c(O)ccc2c1CN1CCc3cc4c(cc3C1C2)OCO4 (stereo not given) 71.4%
